ChEMBL document CHEMBL3433997, “St. Jude Leishmania screening dataset” (2016)
“And” between values parts separate entries of the source, which are not always exact repeats. Identical values can stand only once.

Columns and labels:
Assay type in all cases: functional
[1] = target: Solute carrier family 2, facilitated glucose transporter member 1 (Homo sapiens) (UniProt P11166); assay: ST_JUDE_LEISH: Cytotoxicity at 2uM final concentration against transgenic Leishmania Mexicana promastigotes LmGLUT1 that are glucose transport deficient and complemented with the human glucose transporter GLUT1. Activity is measured by DNA content using SYBR green in vitro
[2] = target: Hexose transporter 1 (Plasmodium falciparum) (UniProt O97467); assay: ST_JUDE_LEISH: Cytotoxicity at 2uM final concentration against transgenic Leishmania Mexicana promastigotes LmPfHT that are glucose transport deficient and complemented with the Plasmodium falciparum hexose transporter. Activity is measured by DNA content using SYBR green in vitro
[3] = target: Glucose transporter (Leishmania mexicana) (UniProt O61059); assay: ST_JUDE_LEISH: Cytotoxicity at 2uM final concentration against transgenic Leishmania Mexicana promastigotes LmGT2 that are glucose transport deficient and complemented with the L. Mexicana glucose transporter 2. Activity is measured by DNA content using SYBR green in vitro

Sequence of Solute carrier family 2, facilitated glucose transporter member 1 (Homo sapiens) (P11166 whole entry): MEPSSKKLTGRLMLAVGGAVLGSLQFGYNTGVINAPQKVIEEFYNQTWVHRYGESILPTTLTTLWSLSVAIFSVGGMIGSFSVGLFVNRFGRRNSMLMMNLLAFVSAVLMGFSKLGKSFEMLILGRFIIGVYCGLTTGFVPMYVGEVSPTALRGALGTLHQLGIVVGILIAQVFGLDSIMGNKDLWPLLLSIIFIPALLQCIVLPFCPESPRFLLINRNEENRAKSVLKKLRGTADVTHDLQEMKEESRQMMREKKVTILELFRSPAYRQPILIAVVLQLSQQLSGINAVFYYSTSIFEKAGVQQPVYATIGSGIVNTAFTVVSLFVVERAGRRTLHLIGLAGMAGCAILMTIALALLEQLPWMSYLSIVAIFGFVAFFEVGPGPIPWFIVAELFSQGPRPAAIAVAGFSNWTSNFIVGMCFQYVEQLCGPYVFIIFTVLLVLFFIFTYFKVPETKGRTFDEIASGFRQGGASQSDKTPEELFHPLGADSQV

Row | SMILES | inhibition [1] | inhibition [2] | inhibition [3]
1 | Cc1ccc([N+](=O)[O-])cc1NC(=O)N(CC(O)c1ccccc1)C1CCCCC1 (stereo unspecified) | 1.93% | 2.61% | 2.38%
2 | CN1CCc2cc(NC(=O)c3cc4ccccc4s3)cc(-c3ccccc3)c2CC1 | 97.2% | 101% | 95.9%
3 | CCc1sc(-c2ccc(C(C)(C)C)cc2)nc1C(=O)NCCCN1CCCC1=O | -1.44% | -2.22% | -4.69%
4 | Cc1noc(C)c1C(=O)N1CCCC(c2[nH]c3c(C)cccc3c2-c2ccncc2)C1 (stereo unspecified) | 2.42% | 3% | 2%
5 | O=C(Nc1ccc2c(c1)CCN2C1CCN(Cc2cc(F)cc(F)c2F)C1)c1ccco1 (stereo unspecified) | 1.75% | 2.07% | 3.47%
6 | CCCN(CCC)CCOc1ccc(C(O)(C#CC(O)(c2ccc(OCCN(CCC)CCC)cc2)c2cccc(Cl)c2)c2cccc(Cl)c2)cc1 (stereo unspecified) | 7.1% | 4.78% | 2.38%
7 | Cc1ccc(F)c(OCC2CCN(c3ncc(C(=O)NC4CC4)cc3Cl)CC2)c1 | -1.14% | 2.1% | 1.1%
8 | COc1ccc(Br)cc1/C=C/C(=O)Nc1cccc(C2CCCN(C)C2)c1 (stereo unspecified) | 6.13% | 5.55% | 7.45%
9 | CC(C)(C)c1ccc(CNC(=O)/C=C/c2ccc(CNC3CCNCC3)cc2)cc1 | -1.23% | -1.07% | -1.84%
10 | C=C[C@H]1CN(CCCCCCC)CC[C@H]1CCN(C)c1ccnc2ccc(OC)cc12 | 1.17% | 2.44% | 2.13%
11 | CCCCOC(=O)NCCCC[C@H](NC(=O)OC(C)(C)C)C(=O)N[C@H](C(=O)OC(c1ccccc1)c1ccccc1)[C@H]1O[C@@H](n2ccc(=O)[nH]c2=O)[C@@H]2OC(C)(C)O[C@@H]21 | 0.88% | 0.71% | 0.44%
12 | O=C(Nc1cccc(-c2nn3ncccc3c2-c2ccnc(Nc3ccc(N4CCOCC4)cc3)n2)c1)c1c(F)cccc1F | 10.7% | 16.6% | 6.47%
13 | Cc1cccc(C)c1CNc1ccnc2ccccc12 | 1.11% | 2.91% | 6.9%
14 | COc1ccc2ncc(F)c(CCN3CCC(CNC(=O)C(=O)c4c[nH]c5ccccc45)CC3)c2n1 | 6.8% | 7.49% | 1.37%
15 | Cc1ccc(F)cc1-c1cc(N2CCCN(C(=O)c3ccc(Br)o3)CC2)ncn1 | 0.81% | 0.93% | -0.08%
16 | O=C(NC1CCCCCC1)[C@@H]1CCCN1C(=O)c1ccc(O)c(-c2ccc(Cl)c(Cl)c2)c1 | 0.09% | 2.12% | -1.06%

Row | SMILES | inhibition [1] | inhibition [2] | inhibition [3]
17 | CC1CC(NCCCNc2cc(=O)c3ccccc3[nH]2)c2cc(Cl)c(Cl)c(Cl)c21 (stereo unspecified) | -1.12% | -1.47% | -2.15%
18 | CN(C)c1ccc(CN2CCCCC(NC(=O)c3cc(-c4ccccc4F)cs3)C2)cc1 (stereo unspecified) | -0.57% | -0.62% | -7.76%
19 | CC(=O)Nc1ncc(C(=O)Nc2cccc(-c3ccc(-c4nc5cccc(C)c5[nH]4)cc3)c2)s1 | 0.14% | 0.54% | 0.54%
20 | CCC(C(=O)Nc1cc(=O)[nH]c2nc(-c3ccco3)nn12)c1ccccc1 (stereo unspecified) | 0.95% | 1.55% | 1.71%
21 | OCCn1c(CNCCCNc2nc3ccccc3[nH]2)cc2c(Cl)cc(Cl)cc21 | 82% | 88.2% | 80.5%
22 | O=C(Nc1ccc(Br)cc1)N(CCN1CCOCC1)CC(O)COc1ccc(Cl)c(F)c1 (stereo unspecified) | -0.94% | -1.53% | 1.5%
23 | COc1ccc2nc3cc(Cl)ccc3c(NCCNCC(O)CO)c2n1 (stereo unspecified) | 7.93% | 6.76% | 5.98%
24 | O=C(/C=C/c1ccc(Cl)c(Cl)c1)NCCCCCN1CCC(NC(=O)NCCc2ccccc2)CC1 | 1.48% | 1.69% | -3.26%
25 | Cn1nccc1C(=O)NCCNCc1ccc(-c2cccc(-c3nc4ccccc4[nH]3)c2)cc1 | -0.28% | -0.94% | 0.68%
26 | COc1ccc2ncc(F)c(C(O)CN3CCC(NCc4ccc5c(n4)NC(=O)CO5)CC3)c2c1 (stereo unspecified) | -0.67% and 5.77% | 2.57% and 4.56% | -3.55% and 1.93%
27 | CCCCn1c(Sc2ccc(C#N)c([N+](=O)[O-])c2)nnc1-c1cccc(Cl)c1 | 4.8% | 6.03% | 5.83%
28 | CC(C)(C)c1ccc2nccc(Nc3cccc(O)c3)c2c1 | 2.99% | 2.35% | 2.33%
29 | CCc1cn2c3c(cc(C(=O)N[C@@H](Cc4ccccc4)[C@H](O)CNC(C)C)cc13)N(C)S(=O)(=O)C2 | -2.02% | -1.87% | 0.06%
30 | CC1(C)N=C(N)N=C(N)N1OCc1cc2ccccc2cc1CON1C(N)=NC(N)=NC1(C)C | 1.9% | 1.86% | 0.5%
31 | CCC(C)NC(=O)Nc1cccc(-c2cccc(-c3nc4cccc(C)c4[nH]3)c2)c1 (stereo unspecified) | -1.54% | -0.37% | 11.5%
32 | COc1ccc(O)c(C(=O)c2cnc3c(c2)c(-c2ccc(F)cc2)c(C#N)c(=O)n3C)c1 | 8.74% | 6.89% | 4.94%
